PubChem BioAssay
The source made the active and inactive calls.

Assays:
[1] = binders of probe aFSTL3 on microarray, primary screen, stem cell growth factor project, biochemical, small-molecule microarray, fluorescence 635/667 (AID 1064); conditions: higher = more signal;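 also: measures binding of the biotinylated anti-FSTL3 antibody to printed compounds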
[2] = binders from COS7 lysate, DM2A8 probe, primary screen, torsin A project, cell lysate, small-molecule microarray, fluorescence 635/667 (AID 1065); conditions: higher = more signal, COS7 lysate expressing mutant human TOR1A
[3] = binders of probe aFGF2 on microarray, primary screen, stem cell growth factor project, biochemical, small-molecule microarray, fluorescence 635/667 (AID 1067); conditions: higher = more signal;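 also: measures binding of biotinylated aFGF2 protein to printed compounds on slides; z-score merges feature fluorescence and signal-to-noise across triplicate slides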
[4] = binders of probe aFGF10 on microarray, primary screen, stem cell growth factor project, biochemical, small-molecule microarray, fluorescence 635/667 (AID 1071); conditions: higher = more signal;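 also: score merges 667 nm spot intensity and signal to noise from triplicate slides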
[5] = target: Neurogenic locus notch homolog protein 2 (Homo sapiens) (UniProt Q04721); assay: Notch2 binders on small-molecule microarrays, primary screen, biochemical, small-molecule microarray, 635 nm fluorescence, stem cell growth factors (AID 1073); conditions: Notch2 binding, higher = more signal
Sequence of Neurogenic locus notch homolog protein 2 (Homo sapiens) (Q04721 whole entry, looked up, canonical isoform): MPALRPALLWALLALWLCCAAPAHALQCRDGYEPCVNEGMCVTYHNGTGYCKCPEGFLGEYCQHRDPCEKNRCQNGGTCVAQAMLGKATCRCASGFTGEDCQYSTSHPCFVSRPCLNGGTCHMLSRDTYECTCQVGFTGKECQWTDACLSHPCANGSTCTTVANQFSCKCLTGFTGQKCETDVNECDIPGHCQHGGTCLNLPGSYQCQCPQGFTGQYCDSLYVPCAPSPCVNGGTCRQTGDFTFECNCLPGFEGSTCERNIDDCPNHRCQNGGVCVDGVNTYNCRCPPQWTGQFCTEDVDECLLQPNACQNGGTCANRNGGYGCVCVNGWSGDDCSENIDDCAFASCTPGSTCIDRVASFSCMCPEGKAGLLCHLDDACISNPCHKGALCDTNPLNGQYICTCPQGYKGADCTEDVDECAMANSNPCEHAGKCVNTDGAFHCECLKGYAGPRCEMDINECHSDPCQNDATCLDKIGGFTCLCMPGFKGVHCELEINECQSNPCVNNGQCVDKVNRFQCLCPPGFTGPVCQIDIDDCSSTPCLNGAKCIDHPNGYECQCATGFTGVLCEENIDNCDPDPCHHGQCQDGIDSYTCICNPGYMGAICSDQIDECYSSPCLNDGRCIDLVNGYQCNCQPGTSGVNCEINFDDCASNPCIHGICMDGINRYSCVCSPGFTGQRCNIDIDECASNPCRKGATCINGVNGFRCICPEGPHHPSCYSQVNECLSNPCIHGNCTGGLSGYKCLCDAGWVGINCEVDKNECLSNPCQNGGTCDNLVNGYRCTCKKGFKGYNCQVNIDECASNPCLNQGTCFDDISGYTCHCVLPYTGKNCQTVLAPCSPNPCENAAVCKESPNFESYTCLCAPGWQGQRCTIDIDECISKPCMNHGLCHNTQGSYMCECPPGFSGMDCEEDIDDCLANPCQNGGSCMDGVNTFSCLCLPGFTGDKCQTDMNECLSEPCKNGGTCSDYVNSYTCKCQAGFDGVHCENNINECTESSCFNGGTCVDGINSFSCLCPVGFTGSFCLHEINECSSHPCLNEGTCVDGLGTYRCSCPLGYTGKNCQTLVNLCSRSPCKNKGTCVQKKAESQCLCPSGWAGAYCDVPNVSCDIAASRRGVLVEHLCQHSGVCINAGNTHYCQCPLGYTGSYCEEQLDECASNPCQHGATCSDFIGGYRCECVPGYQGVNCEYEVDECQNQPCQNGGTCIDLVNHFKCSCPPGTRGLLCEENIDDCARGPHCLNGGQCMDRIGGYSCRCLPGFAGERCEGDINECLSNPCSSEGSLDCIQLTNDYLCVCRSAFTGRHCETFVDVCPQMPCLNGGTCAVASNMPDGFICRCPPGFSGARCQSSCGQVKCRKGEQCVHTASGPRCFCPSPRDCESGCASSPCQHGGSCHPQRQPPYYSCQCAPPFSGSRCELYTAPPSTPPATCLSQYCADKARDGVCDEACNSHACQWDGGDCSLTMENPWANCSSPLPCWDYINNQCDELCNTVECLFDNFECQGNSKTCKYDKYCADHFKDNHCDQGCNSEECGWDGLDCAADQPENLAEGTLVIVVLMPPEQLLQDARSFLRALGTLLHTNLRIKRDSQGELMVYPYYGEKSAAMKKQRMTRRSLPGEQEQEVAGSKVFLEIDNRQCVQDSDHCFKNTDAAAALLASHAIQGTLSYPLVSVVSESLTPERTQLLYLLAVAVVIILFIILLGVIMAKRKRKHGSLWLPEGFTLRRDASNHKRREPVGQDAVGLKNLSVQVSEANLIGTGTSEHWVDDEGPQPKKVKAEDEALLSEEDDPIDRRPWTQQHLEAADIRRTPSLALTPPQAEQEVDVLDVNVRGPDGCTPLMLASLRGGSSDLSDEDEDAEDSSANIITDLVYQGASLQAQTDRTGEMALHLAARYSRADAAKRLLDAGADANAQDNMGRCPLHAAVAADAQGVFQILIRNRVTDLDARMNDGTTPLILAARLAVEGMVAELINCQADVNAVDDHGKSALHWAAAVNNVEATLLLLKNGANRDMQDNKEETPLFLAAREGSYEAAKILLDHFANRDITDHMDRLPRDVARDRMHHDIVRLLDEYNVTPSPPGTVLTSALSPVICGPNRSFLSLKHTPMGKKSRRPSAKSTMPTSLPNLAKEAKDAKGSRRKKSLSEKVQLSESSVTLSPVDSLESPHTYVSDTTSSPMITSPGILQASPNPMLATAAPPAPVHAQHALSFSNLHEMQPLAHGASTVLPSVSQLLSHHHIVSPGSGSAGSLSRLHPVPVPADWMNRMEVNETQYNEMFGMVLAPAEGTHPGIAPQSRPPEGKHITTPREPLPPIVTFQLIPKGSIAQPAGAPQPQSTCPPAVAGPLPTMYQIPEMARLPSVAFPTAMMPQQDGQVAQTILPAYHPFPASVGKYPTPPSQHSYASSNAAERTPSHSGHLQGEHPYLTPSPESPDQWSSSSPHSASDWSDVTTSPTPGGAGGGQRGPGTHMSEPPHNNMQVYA

[6] = target: Pro-neuregulin-1, membrane-bound isoform (Homo sapiens) (UniProt Q02297); assay: NRG1 binders on small-molecule microarrays, primary screen, psychiatric disease protein project, biochemical, small-molecule microarray, fluorescence 635/667 (AID 1075); conditions: NRG1 binding, 635 nm fluorescence, higher = more signal;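 also: score combines 667 nm spot fluorescence with signal to noise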
Sequence of Pro-neuregulin-1, membrane-bound isoform (Homo sapiens) (Q02297 whole entry, looked up, the tested form may be a part, canonical isoform): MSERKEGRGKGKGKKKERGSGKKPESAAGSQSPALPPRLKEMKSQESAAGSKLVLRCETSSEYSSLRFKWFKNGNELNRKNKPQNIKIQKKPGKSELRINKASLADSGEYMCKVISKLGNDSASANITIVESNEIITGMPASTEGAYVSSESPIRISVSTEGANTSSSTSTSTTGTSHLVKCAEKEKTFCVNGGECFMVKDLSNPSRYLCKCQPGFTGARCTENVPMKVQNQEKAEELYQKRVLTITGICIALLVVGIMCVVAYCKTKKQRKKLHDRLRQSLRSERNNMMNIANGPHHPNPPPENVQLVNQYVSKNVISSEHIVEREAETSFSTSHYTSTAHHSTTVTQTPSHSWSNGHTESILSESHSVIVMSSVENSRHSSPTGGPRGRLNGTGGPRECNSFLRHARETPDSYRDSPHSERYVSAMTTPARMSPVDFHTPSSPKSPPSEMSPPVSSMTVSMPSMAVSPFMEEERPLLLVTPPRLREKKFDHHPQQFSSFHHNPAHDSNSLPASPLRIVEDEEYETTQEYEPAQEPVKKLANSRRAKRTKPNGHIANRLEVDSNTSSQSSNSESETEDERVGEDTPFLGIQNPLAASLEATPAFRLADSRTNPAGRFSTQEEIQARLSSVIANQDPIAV

[7] = system: Neuregulin-1 EGF-like domain; assay: binders of neuregulin-1 EGF-like domain, primary screen, biochemical, small-molecule microarray, 635 nm fluorescence (AID 1081); conditions: small-molecule microarray binding, higher = more signal;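 also: binding of the protein to compounds printed on small-molecule microarray slides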
[8] = FRG1 promoter luciferase signal modulators, primary screen, FRG1 inhibition for FSHD, cell-based, C2C12 myotubes, firefly/Renilla luciferase, luminescence (AID 1084); conditions: higher = more signal, called active from +8 up or from −8 down
[9] = binders of probe aFST on microarray, primary screen, stem cell growth factor project, biochemical, small-molecule microarray, fluorescence 635/667 (AID 1086); conditions: higher = more signal;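 also: score merges 667 nm fluorescence with signal-to-noise of each printed compound spot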
[10] = binders of probe aHhip on microarray, primary screen, stem cell growth factor project, biochemical, small-molecule microarray, fluorescence 635/667 (AID 1087); conditions: higher = more signal;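 also: score merges spot fluorescence at 667nm with spot signal to noise ratio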

Compound | composite z-score [1] | composite z-score [2] | composite z-score [3] | composite z-score [4] | composite z-score [5] | composite z-score [6] | composite z-score [7] | z-score [8] | composite z-score [9] | composite z-score [10]
CCOC(=O)N1C(c2ccc(OCCCO)cc2)=NC(C(=O)OC)N1C(=O)OCC (stereo not given) | -0.243 | 0.0754 | 0.0794 | 0.683 | 1.17 | 1.39 | 1.14 | 1.37 (inactive) | 0.424 | -0.347
CCCCCCCCCCC(O)C1C=CC2C(=O)N(c3ccccc3)C(=O)C2N1Nc1ccc([N+](=O)[O-])cc1 (stereo not given) | -0.325 | 0.112 | -0.0107 | 0.461 | 1.44 | 1.11 | 1.05 | 1.39 (inactive) | 0.574 | -0.199
COc1ccc(C(=O)Nc2cccc(CN3C(=O)[C@@]4(O[C@@H](CCn5cc([C@H](O)c6ccccc6)nn5)[C@H]([Si](C)(C)c5ccc(OC)cc5)[C@H]4C)c4ccccc43)c2)cc1 | 0.395 | -0.559 | -0.123 | 0.335 | 0.336 | 0.838 | 1.14 | -1.47 (inactive) | 0.179 | 0.0373
CCCNC(=O)[C@@]1(C)c2ccccc2C(=O)N(Cc2cc(C(F)(F)F)cc(C(F)(F)F)c2)[C@H]1c1ccc(CO)cc1 | 0.177 | -0.0656 | -0.0653 | 0.108 | -0.626 | 1.68 | 1.37 | 0.0565 (inactive) | -0.0368 | -0.0645
C=CCNC(=O)[C@H]1[C@@H]2C(=O)O[C@@H](c3ccccc3)[C@@H](c3ccccc3)N2[C@@H](c2ccc(OCCO)cc2)[C@]12C(=O)N(C(=O)OCCOC)c1ccc(C#CC3(O)CCCCCC3)cc12 | -0.0322 | 1.14 | -0.0627 | 0.527 | 1.03 | 0.764 | 1.31 | -0.313 (inactive) | 0.422 | 0.113
O=c1cccc(-c2ccccc2)o1 | -0.0048 | -0.313 | -0.0996 | 0.062 | 0.197 | -0.356 | 0.811 | 2.03 (inactive) | -0.0103 | 0.113
[N-]=[N+]=NCc1ccccc1[C@H]1OC(c2ccc(OCCCO)cc2)=N[C@@]1(Cc1ccccc1)C(=O)NCC(O)CO (stereo not given in full) | 0.835 | 0.768 | -0.127 | 0.407 | 0.641 | 1.65 | 0.565 | -0.0633 (inactive) | 0.1 | -0.146
CC(C)(C)OC(=O)CC[C@@]1(C(=O)NCC(O)CO)N=C(c2ccc(OCCCO)cc2)O[C@@H]1c1ccccc1 (stereo not given in full) | 0.222 | 1.68 | -0.11 | 0.0407 | 0.739 | 1.8 | 1.35 | 1.74 (inactive) | 0.74 | 0.12
CC(C)(C)OC(=O)CC[C@@]1(C(=O)N2CCOCC2)N=C(c2ccc(OCCCO)cc2)O[C@@H]1c1ccccc1N=[N+]=[N-] | 0.0033 | 1.13 | 0.213 | 0.883 | 1.43 | 1.75 | 1.29 | 0.97 (inactive) | 1.57 | 0.142
Cc1ccc(S[C@]2(C(=O)NCCN3CCOCC3)CC(=O)N(C3CCCCC3)[C@@H]2c2ccc(CO)cc2)cc1 | -0.0386 | -0.439 | -0.158 | 0.123 | 0.825 | 1 | 1.09 | 0.046 (inactive) | 0.283 | -0.0645
O=C1OCC=C[C@H]2OC34C=CCN(c5ccc(Cl)cc5)C(=O)[C@H]3N(CCCO)C(=O)[C@@H]4[C@@H]12 (stereo not given in full) | 0.768 | -0.38 | -0.0847 | -0.573 | -1.6 | 0.3 | 1.41 | -0.0992 (inactive) | -0.415 | -0.277
COCCCNC(=O)[C@@]1(Sc2ccc(C)cc2)CC(=O)N(Cc2ccccc2)[C@@H]1c1ccc(CO)cc1 | 0.178 | 0.685 | 0.0431 | 0.738 | -0.774 | 0.505 | -0.233 | -1.53 (inactive) | -0.217 | 0.0347
Cc1cccc(/C=C/C=O)c1 | -0.305 | -0.582 | -0.0996 | 0.0071 | -0.663 | 0.27 | 0.928 | 0.641 (inactive) | 0.211 | -0.056
CCOC(=O)C=Cc1cccc(OC)c1O | -0.0086 | 0.689 | -0.0894 | -0.572 | -1.37 | -0.196 | 0.189 | 6.99 (inactive) | -0.722 | -0.439
C[N+](C)(C)CCCC[C@@H]1NC(=O)[C@H]2C[C@@H](C(=O)O)[C@@H](c3cccc(OCCO)c3)N2C1=O | 2.11 | 1.85 | 0.676 | 0.788 | 1.01 | 2.81 | 1.44 | -0.698 (inactive) | 1.65 | 1.88
CN1C(=O)C2C=CC(C(O)c3ccccc3)N(NC(=O)OC(C)(C)C)C2C1=O (stereo not given) | -0.366 | 0.583 | 0.0728 | 0.268 | 1.34 | 0.871 | 0.792 | 1.82 (inactive) | 0.868 | -0.0645
O=C1C2C=CC(C(O)c3ccccn3)N(Nc3ccccc3F)C2C(=O)N1c1ccccc1 (stereo not given) | -0.22 | 0.135 | -0.047 | 0.4 | 0.417 | 0.301 | 1.02 | 1.9 (inactive) | 0.19 | -0.0945
COCCOC(=O)N1C(=O)[C@@]2(c3cc(C#CCCO)ccc31)[C@H](C(=O)NC[C@H](O)c1ccccc1)[C@H]1C(=O)O[C@H](c3ccccc3)[C@H](c3ccccc3)N1[C@@H]2c1ccc(OCCO)cc1 | 0.664 | 0.271 | -0.114 | 0.208 | 1.08 | 1.27 | 1.16 | 0.469 (inactive) | 0.152 | -0.11
O=C1C2C=CC(C(O)c3ccc(B(O)O)cc3)N(Nc3ccc([N+](=O)[O-])cc3)C2C(=O)N1c1ccccc1 (stereo not given) | -0.28 | 0.378 | 0.0121 | 0.84 | 1.46 | 1.56 | 1.05 | 0.663 (inactive) | 1.25 | -0.236
COC(=O)[C@@]1(Cc2ccc(OC)cc2)[C@H]2c3cc(C(=O)N4CCCC4)n(C[C@H](O)CO)c3C[C@H]2CN1C(=O)c1ccccc1 | 0.288 | -0.0909 | 0.198 | 0.673 | 1.13 | 1.17 | 0.531 | 1.13 (inactive) | 0.488 | 0.0749
CCCC[C@@H]1C[C@H]1[C@@H](NC(=O)c1ccco1)c1ccccc1 | 1.29 | -0.52 | -0.171 | -0.511 | -2.22 | -0.44 | -0.454 | -0.192 (inactive) | -0.945 | -0.0275
O=C(CS)NCCCCCNC(=O)[C@H]1C[C@H]2C(=O)N[C@@H](Cc3ccccc3)C(=O)N2[C@H]1c1cccc(OCCO)c1 | 0.0238 | 1.31 | -0.0195 | 1.16 | 0.617 | 0.244 | 1.33 | -0.676 (inactive) | 0.551 | -0.156
